The list is not random: actives were taken first. Their share in the collection is about 2.3%.
M1 ag: human M1 muscarinic receptor agonists, primary screen, Fluo-8 calcium fluorescence, CHO-K1 cells, HTS | CHO-K1 hM1, agonist mode; 0% DMSO, 100% acetylcholine EC100 | activation, % at 3 µM | 360,000 tested, 0.33% active | AID 588814, 2011;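 active means activation above the run's mean compound activation plus 3 SD, cut at about 16% in these data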;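 further: peak over basal fluorescence ratio within a 140 s kinetic read after compound addition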
Target sequence (P11229 whole entry, looked up): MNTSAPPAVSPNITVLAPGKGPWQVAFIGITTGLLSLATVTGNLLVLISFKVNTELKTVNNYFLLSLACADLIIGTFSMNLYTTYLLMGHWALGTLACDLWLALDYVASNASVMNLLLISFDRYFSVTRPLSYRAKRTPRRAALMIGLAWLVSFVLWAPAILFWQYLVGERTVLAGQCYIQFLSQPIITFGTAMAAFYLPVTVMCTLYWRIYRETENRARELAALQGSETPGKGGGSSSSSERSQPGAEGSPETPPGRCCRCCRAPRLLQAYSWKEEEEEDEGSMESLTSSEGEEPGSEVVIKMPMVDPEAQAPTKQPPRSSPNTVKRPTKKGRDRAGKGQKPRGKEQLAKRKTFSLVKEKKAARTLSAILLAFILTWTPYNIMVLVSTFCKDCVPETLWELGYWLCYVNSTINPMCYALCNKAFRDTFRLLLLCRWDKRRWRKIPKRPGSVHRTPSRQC
CHO-K1 Ca ag: counter-screen for M1 agonists: effect in parental CHO-K1 cells | 360,000 tested, 0.48% active | Fluo-8 calcium fluorescence; scaled to maximal ATP response, vehicle zero | activation, % at 3 µM; in the data active means activation above about 15%;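 further: untransfected CHO-K1 host cells lacking M1 receptor as counterscreen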
M1 antag: human M1 muscarinic receptor antagonists, primary screen, CHO-K1 cells, Fluo-8 calcium fluorescence, 1536-well | 360,000 tested, 1.3% active | CHO-K1 hM1, ACh EC80 antagonist | inhibition, % at 3 µM | AID 588852, 2011;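 active means percent inhibition above its own plate's cutoff, namely the mean of that plate's compound wells plus 3 SD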;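 further: peak over basal fluorescence ratio during 140 s after agonist addition; 0% = ACh EC80 plus DMSO and 100% = DMSO alone without agonist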
CHO-K1 Ca antag: M1 antagonist counterscreen hit in parental CHO-K1 cells; ATP-induced calcium, Fluo-8 fluorescence; inhibition, % at 3 µM; 360,000 tested, 0.6% active;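 active means inhibition above a per-plate cutoff, the plate's mean sample inhibition plus 3 SD, cut at about 24% in these data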;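 further: 0% = DMSO plus EC80 ATP and 100% = DMSO alone without ATP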
CHO-K1 Ca PAM: nonselective calcium activators in parental CHO-K1 cells, primary screen, counter-screen for M1 PAM project, cell-based, Fluo-8 calcium fluorescence, full deck, 1536-well; ATP EC20; 0% at ATP EC20, 100% at ATP max; activation, % at 3 µM; 360,000 tested, 0.02% active; AID 602247, 2012;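 active means activation above the run cutoff, the mean activation of all test compounds plus 3 SD, cut at about 40% in these data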;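 further: peak over basal fluorescence ratio in a 140 s read after ATP addition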
M1 PAM: human M1 muscarinic receptor positive allosteric modulators, primary screen, CHO-K1 cells, Fluo-8 calcium fluorescence, 1536-well. Muscarinic acetylcholine receptor M1 (Homo sapiens), P11229. CHO-K1 hM1, ACh EC20; 0% = ACh EC20, 100% = maximal ACh. activation, % at 3 µM. 360,000 tested, 0.088% active. AID 588819, 2011; in the data active means activation above about 19%, passing the limit was not always enough
An asterisk follows results filed as active; . = no result given.

SMILES | M1 ag | CHO-K1 Ca ag | M1 antag | CHO-K1 Ca antag | CHO-K1 Ca PAM | M1 PAM
CCN(CC)C(=O)c1ccc(NC(=O)c2cccc(S(=O)(=O)N3CCN(Cc4ccccc4)CC3)c2)cc1 | 0 | 9 | 20 | 29* | -19 | -10
CN1CCN(Cc2cn(C)c3ccccc23)CC1CCO (stereo not given) | -1 | 0 | -9 | 3 | -5 | 10
C[N+]1(C)C2CCC1CC(OC(=O)c1ccccc1)C2 (stereo not given) | -8 | 0 | 12 | 8 | -15 | -9
CC(=O)Nc1cccc([As](=O)(c2cccc(NC(C)=O)c2)c2cccc(NC(C)=O)c2)c1 | 0 | 0 | -17 | -12 | 1 | 15
CCCCCN1C(=O)c2cc(OC)ccc2[C@@]2(C(=O)OCC)Cc3cc(Cl)ccc3[C@@H]12 | . | 3 | . | -2 | 13 | .
CC1(C)CC[C@]2(C)CC[C@]3(C)C4C[C@@H]5OO[C@@]6(O5)C(CCCC6(C)C)[C@]4(C)CC[C@@]3(C)C2C1 (stereo not given in full) | 0 | 0 | -15 | -10 | 14 | 5
CCOC(=O)C1(CCCc2ccccc2)CCN(C2CCCC2)CC1 | -14 | 1 | 12 | 5 | -2 | -18
COC(=O)C1=C(c2ccccc2)C[C@@H]2CC[C@H]1N2C(=O)NCc1ccc(F)cc1 | -13 | -1 | 67* | -7 | 5 | -37
Nc1ccc2nonc2c1[N+](=O)[O-] | 14 | 17* | 4 | -6 | 19 | 5
CCCCCc1nc2c(c(=O)c3ccccc3n2C)c(=O)n1C1CCCCCC1 | 7 | 21* | 1 | -10 | 24 | -10
c1ccc(Nc2ccc3ccccc3c2)cc1 | -5 | 0 | 12 | 0 | 4 | -10
CC(Cc1ccccc1Sc1ccccc1O)N(C)C (stereo not given) | -4 | 2 | 98* | 5 | 7 | -23
O=C1C2CCN(CC2)[C@@H]1Cc1ccc2ccccc2c1O | -2 | 1 | 40* | 6 | 7 | -17
O=P1(c2ccccc2)CC=CC1 | -2 | 0 | -2 | -6 | 3 | 1
CCN(CC)CCCOC(=O)C(OC(C)C)(c1ccccc1)c1ccccc1 | -10 | 4 | 102* | -5 | 18 | -32
O=C(c1ccc(Cl)cc1)C1CCCN(Cc2cccc3cnccc23)C1 (stereo not given) | -3 | 8 | 70* | -8 | 16 | -23
CC(C)(C)c1cc(C=C(C#N)C#N)cc(C(C)(C)C)c1O | 11 | 10 | 45 | 31* | 6 | -15
CSCCC(c1nnnn1C(C)(C)C)N1CCC2(CC1)C(=O)NCN2c1ccccc1 (stereo not given) | 1 | 5 | -23 | -2 | -2 | 2
Nc1c(C(=O)NCCN2CCOCC2)c2nc3ccccc3nc2n1Cc1ccccc1 | -2 | 16* | -8 | -2 | 23 | 6
COc1cc(CNCCc2c[nH]c3ccccc23)cc(OC)c1 | -4 | 2 | 6 | 25* | -1 | -3
CCOC(=O)[C@]12Cc3cc4ccccc4cc3[C@H]1N(Cc1ccccc1)C(=O)c1ccccc12 | . | 2 | . | -1 | 10 | .
CCCC(CCC)C(=O)OC[N+](C)(C)CCOC(=O)C(O)(c1ccccc1)C1CCCC1 (stereo not given) | -12 | 0 | 99* | 0 | 3 | -31
Cc1ccccc1N1C(=O)NC(=O)/C(=C/c2ccc(N3CCOCC3)o2)C1=O | 3 | 3 | -16 | 7 | -20 | 13

From PubChem BioAssay
